Reference: PubChem BioAssay AID504727 (Broad Institute, 2011)
Activity calls are given as the source filed them.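 Rule for the calls: active = fitted half-maximal concentration AC50 at or below ten times the highest valid tested dose, with signal falling as DNA is displaced (actives reach about 34 µM in these data); inconclusive = flat fit at moderate signal loss, or poor fit quality; inactive = the rest, including signal rising instead of falling.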

Test: acridine orange-DNA binding displacement – biochemical, fluorescence polarization, cherry-picked samples, set 2, artefact control for KSHV LANA DNA-binding inhibitor project, dose response (AID 504727)

**Q.** With `COC(=O)\C(C(C)=O)=C(/C=C/C=C/C=C/N(C)C)N(C)C` as the compound, how does the AC50 read?
**A.** inactive

**Q.** With `O=C(c1ccc2c(c1)CCN2S(=O)(=O)c1ccccc1)N1CCN(c2ccc(F)cc2)CC1` as the compound, how does the AC50 read?
**A.** inactive

**Q.** For `Cc1c(C#N)c(=O)c(-[n+]2ccccc2)c([S-])n1-c1ccc(Cl)cc1`, which AC50 is on record?
**A.** inactive

**Q.** For `O=c1[nH]nc(CSCc2ccccc2Cl)[nH]1`, which AC50 is on record?
**A.** inactive

**Q.** Which AC50 does the source give for `Cc1cccc(C)c1NC(=O)CSc1nnc(-c2ccco2)c(-c2ccco2)n1` here?
**A.** inactive

**Q.** For `Cc1c(C)n(CCC(=O)O)c2ccccc12`, which AC50 is on record?
**A.** inactive

**Q.** For `O=C1c2cccc3c(O)ccc(c23)C(=O)N1c1ccc(Cl)cc1`, which AC50 is on record?
**A.** 2950 nM (active)

**Q.** With `NC(=O)C1=NOC(CNc2ncc(C(F)(F)F)cc2Cl)C1` (stereo unspecified) as the compound, how does the AC50 read?
**A.** inactive

**Q.** With `CCOC(=O)C1Nc2ccc(C(=O)O)cc2C2C=CCC12` (stereo unspecified) as the compound, how does the AC50 read?
**A.** inactive

**Q.** Which AC50 does the source give for `Cc1ccc(-c2nnn(CC(=O)NC3CCN(Cc4ccccc4)CC3)n2)cc1` here?
**A.** inactive

**Q.** With `C/C(=N/NC(=O)c1ccncc1)c1cc2ccc(O)cc2oc1=O` as the compound, how does the AC50 read?
**A.** 343 nM (active)

**Q.** Which AC50 does the source give for `CCOC(=O)N1CCN(C(=S)NC(=O)c2cccc(OC)c2)CC1` here?
**A.** inactive

**Q.** Which AC50 does the source give for `CC(C(=O)Nc1ccc(C(=O)O)c(O)c1)N1C(=O)/C(=C\c2ccco2)SC1=S` (stereo unspecified) here?
**A.** inactive

**Q.** For `CC(Sc1nc2ccccc2s1)C(=O)Nc1nnc(C(C)C)s1` (stereo unspecified), which AC50 is on record?
**A.** inactive

**Q.** Which AC50 does the source give for `CSc1n[nH]c(=O)n1-c1cccc(Cl)c1` here?
**A.** inactive

**Q.** For `CCc1ccc(C2CC(c3cccc(Cl)c3)n3nc(N)nc3N2)cc1` (stereo unspecified), which AC50 is on record?
**A.** inactive

**Q.** For `COc1cc(NC(=O)c2ccc(CNc3c(N4CCCC4)c(=O)c3=O)cc2)cc(OC)c1OC`, which AC50 is on record?
**A.** inactive

**Q.** With `Cc1nn(C)c(C)c1N1C(=O)c2cccc3c(N)ccc(c23)C1=O` as the compound, how does the AC50 read?
**A.** 768 nM (active)

**Q.** For `Cc1c(N)cc(S(=O)(=O)O)cc1NC(=O)c1cccc([N+](=O)[O-])c1`, which AC50 is on record?
**A.** inactive

**Q.** With `O=C1C=C(c2ccoc2)N2CCC[C@H]2C1` as the compound, how does the AC50 read?
**A.** inactive

**Q.** With `CCc1ccc[n+](-c2[nH]c(=O)sc2/C=N/NC([S-])=Nc2ccccc2)c1` as the compound, how does the AC50 read?
**A.** 14800 nM (active)

**Q.** Which AC50 does the source give for `COc1ccc2nc3ccccc3[n+]([O-])c2c1` here?
**A.** 26000 nM (active)

**Q.** With `Cc1ccc(NC(=O)CN(C)C(=O)c2nn(C)c(=O)c3ccccc23)cc1` as the compound, how does the AC50 read?
**A.** inactive

**Q.** For `CN(C)C(=O)c1ccc(NC(=O)COC(=O)C2(c3ccccc3)CCCC2)cc1`, which AC50 is on record?
**A.** inactive

**Q.** Which AC50 does the source give for `O=C(O)/C=C/c1ccccc1Oc1ccccc1` here?
**A.** inactive

**Q.** For `Cc1nc(Cl)c2c(n1)NC1=C(O2)C(=O)CCC1`, which AC50 is on record?
**A.** 11100 nM (active)

**Q.** For `COc1ccc2[nH]c3c(C)c4cc[n+](C)cc4c(C)c3c2c1`, which AC50 is on record?
**A.** 2530 nM (active)

**Q.** For `COc1ccc(Br)cc1CNC(=O)CCCc1cn(C)c2ccccc12`, which AC50 is on record?
**A.** inactive

**Q.** Which AC50 does the source give for `Cc1ccc2cccc(OCC(=O)NCCC3=CCCCC3)c2n1` here?
**A.** inactive

**Q.** With `O=C(/C=C\c1ccccc1)Oc1cccc2cccnc12` as the compound, how does the AC50 read?
**A.** inactive

**Q.** For `COc1cc(CN2CC(=O)N(c3cc(Cl)ccc3C)C2=S)cc(OC)c1OC`, which AC50 is on record?
**A.** inactive
